# Data published in PubChem BioAssay AID1645838 (ICCB-Longwood Screening Facility, Harvard Medical School, 2021).
# Out of some 2,000 compounds screened, about 100 (5%) were called active. Cut-off read from the data, not from the text of the source: active = z-score above about 2; inactive = the rest. Only a selection was taken, and actives are over-represented in it overall.
# Assay: supercomplex reporter luminescence per Hoechst cell count – Hoechst nuclei count (AID 1645838);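 note: control cybrid cells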;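 for z-score: higher means more mitochondrial supercomplex formation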
# Conditions: Cells, luminescence/Hoechst cell count ratio; for z-score: stronger effect = higher value; for cell count: measured here: cell number, Hoechst nuclei count
# [1] = library stock concentration (final well concentration not given) 46 uM
# [2] = library stock concentration (final well concentration not given) 278 uM
# [3] = library stock concentration (final well concentration not given) 1.67 mM
# [4] = library stock concentration (final well concentration not given) 10 mM
# [5] = library stock concentration (final well concentration not given) 80 uM
# [6] = library stock concentration (final well concentration not given) 400 uM
# [7] = library stock concentration (final well concentration not given) 2 mM
smiles,measurement,setting,value
Cc1cc(CS(=O)(=O)c2ccccc2)cc(OCc2ccc(CN3CCCC3CO)cc2)c1 (stereo not drawn),z-score,[1],-0.0615 (inactive)
same,z-score,[2],-0.164 (inactive)
same,z-score,[3],-0.0708 (inactive)
same,z-score,[4],-0.221 (inactive)
same,cell count,[1],5870
same,cell count,[2],5750
same,cell count,[3],5420
same,cell count,[4],5130
CCCCCCCCCCCCC/C=C/[C@@H](O)[C@H](CO)NC(=O)CCCCC,z-score,,-0.258 (inactive)
same,cell count,,5330
CC(/C=C/C(=O)NO)=C\[C@@H](C)C(=O)c1ccc(N(C)C)cc1,outcome,,inactive; censored for cell count
Cc1ccc(C(=O)NCCCCCC(=O)Nc2ccccc2N)cc1,z-score,[5],0.128 (inactive)
same,z-score,[6],0.271 (inactive)
same,z-score,[7],0.708 (inactive)
same,z-score,[4],4.86 (active)
same,cell count,[5],5180
same,cell count,[6],5260
same,cell count,[7],4840
same,cell count,[4],3070
Cc1ccc(NC(=O)CCCCCC(=O)Nc2ccccc2N)cc1,z-score,,1.29 (inactive)
same,cell count,,4790
CCOC(=O)NCCCC(=O)NCCc1ccccc1,z-score,[1],-0.07 (inactive)
same,z-score,[2],-0.00876 (inactive)
same,z-score,[3],-0.143 (inactive)
same,z-score,[4],-0.14 (inactive)
same,cell count,[1],5970
same,cell count,[2],5710
same,cell count,[3],5220
same,cell count,[4],5550
CN(C)c1ccc(C(=O)NCCCCCCC(=O)NO)cc1,z-score,,6.25 (active)
same,cell count,,3650
CN(C)c1ccc(C(=O)NCCCCCC(=O)NO)cc1,z-score,,0.156 (inactive)
same,cell count,,5320
CCCCC[C@H](O)/C=C/[C@@H]1[C@@H](CCCCCCC(=O)O)[C@H](O)C[C@@H]1O,z-score,,-0.12 (inactive)
same,cell count,,5440
CC(C)CC[C@@H](O)[C@@H](C)C1CCC2C3CC=C4C[C@@H](O)CC[C@]4(C)C3CC[C@@]21C (stereo partly drawn),z-score,,-0.379 (inactive)
same,cell count,,5080
COC(=O)CCC[C@H](O)[C@H](O)CO,z-score,,-0.313 (inactive)
same,cell count,,5480
CCCCCC/C=C\CCCC(=O)CC(=O)N[C@H]1CCOC1=O,z-score,,0.196 (inactive)
same,cell count,,5220
CCCCC(C)(C)[C@H](O)/C=C/[C@H]1[C@H](O)CC(=O)[C@@H]1CCCCCCC(=O)O,z-score,,-0.22 (inactive)
same,cell count,,5310
O=C(O)c1cc(C(F)(F)F)ccc1N1CCC(OCc2ccccn2)C1 (stereo not drawn),z-score,[5],-0.188 (inactive)
same,z-score,[6],-0.142 (inactive)
same,z-score,[7],-0.236 (inactive)
same,z-score,[4],-0.254 (inactive)
same,cell count,[5],6080
same,cell count,[6],6070
same,cell count,[7],6240
same,cell count,[4],5970
CCCCC[C@H](O)/C=C/[C@H]1CCC(=O)[C@@H]1C/C=C\CCCC(=O)O,z-score,,0.602 (inactive)
same,cell count,,5430
Cc1c(-c2ccc(-c3ccccc3F)cc2)nc2ccc(F)cc2c1C(=O)O,outcome,library stock 10 mM,inactive; censored for cell count
same,z-score,[5],-0.011 (inactive)
same,z-score,[6],9.53 (active)
same,z-score,[7],9.71 (active)
same,cell count,[5],5350
same,cell count,[6],2330
same,cell count,[7],1790
CCC(NC(=O)c1c(C)c(-c2ccccc2)nc2ccccc12)c1ccccc1 (stereo not drawn),z-score,[5],-0.542 (inactive)
same,z-score,[6],-0.315 (inactive)
same,z-score,[7],-0.402 (inactive)
same,z-score,[4],-0.409 (inactive)
same,cell count,[5],7010
same,cell count,[6],6770
same,cell count,[7],6520
same,cell count,[4],5870
Cc1c(Cc2ccc3ccccc3n2)c2cc(F)ccc2n1CC(=O)O,z-score,[5],-0.574 (inactive)
same,z-score,[6],-0.436 (inactive)
same,z-score,[7],-0.171 (inactive)
same,z-score,[4],-0.183 (inactive)
same,cell count,[5],6030
same,cell count,[6],6070
same,cell count,[7],6110
same,cell count,[4],5700
O=C(O)CCC/C=C/C[C@@H]1[C@@H](CC[C@@H](O)CCc2ccccc2)[C@H](O)C[C@@H]1O,z-score,,-0.13 (inactive)
same,cell count,,5360
CC(C)(C)C(=O)Nc1ccccc1,z-score,,-0.189 (inactive)
same,cell count,,5010
Nc1ccccc1NC(=O)CCCCCCC(=O)Nc1ccccc1,z-score,,0.265 (inactive)
same,cell count,,5570
O=C(CCCCCCC(=O)Nc1ccccc1)NO,z-score,,0.328 (inactive)
same,outcome,library stock 10 mM,inactive; censored for cell count
same,z-score,[5],0.428 (inactive)
same,z-score,[6],2.1 (active)
same,z-score,[7],10.2 (active)
same,cell count,,5300
same,cell count,[5],5490
same,cell count,[6],4770
same,cell count,[7],3220
CCCCCCCCCCCCCCCCSC[C@H](COP(=O)([O-])OCC[N+](C)(C)C)NC(=O)CCCCCCCCCCCCCCC,z-score,,-0.387 (inactive)
same,cell count,,5820
C#CCC(Cc1cnc2nc(N)nc(N)c2n1)c1ccc(C(=O)NC(CCC(=O)O)C(=O)O)cc1 (stereo not drawn),outcome,library stock 278 µM,inactive; censored for cell count
same,outcome,library stock 1.67 mM,inactive; censored for cell count
same,outcome,library stock 10 mM,inactive; censored for cell count
same,z-score,[1],1.41 (inactive)
same,cell count,[1],2070
CCCCCCCCCCCCCCC(=O)N[C@H]1CCOC1=O,outcome,,inactive; censored for cell count
CSCCC(NC(=O)C(CC(C)C)NC(=O)CNC(=O)C(NC(=O)C(Cc1ccccc1)NC(=O)C(CO)NC(=O)C(CC(=O)O)NC(=O)[C@H](NC(=O)C(CCCCN)NC(=O)C(N)Cc1cnc[nH]1)C(C)O)C(C)C)C(N)=O (stereo partly drawn),z-score,[5],-0.214 (inactive)
same,z-score,[6],-0.449 (inactive)
same,z-score,[7],-0.151 (inactive)
same,z-score,[4],-0.389 (inactive)
same,cell count,[5],6630
same,cell count,[6],6610
same,cell count,[7],6500
same,cell count,[4],6040
Cn1ncnc1C1c2n[nH]c(=O)c3cc(F)cc(c23)NC1c1ccc(F)cc1 (stereo not drawn),outcome,library stock 10 mM,inactive; censored for cell count
same,z-score,[5],1.87 (inactive)
same,z-score,[6],3.69 (active)
same,z-score,[7],6.89 (active)
same,cell count,[5],3700
same,cell count,[6],2650
same,cell count,[7],1700
CC#C[C@]1(O)CC[C@@H]2[C@@H]3CCC4=CC(=O)CCC4=C3C(c3ccc(N(C)C)cc3)C[C@@]21C (stereo partly drawn),z-score,[5],-0.535 (inactive)
same,z-score,[6],-0.414 (inactive)
same,z-score,[7],-0.596 (inactive)
same,z-score,[4],-0.985 (inactive)
same,cell count,[5],5620
same,cell count,[6],5640
same,cell count,[7],5480
same,cell count,[4],4850
Cc1cc(C)cc(NC(=O)Nc2ccc(S(N)(=O)=O)cc2)c1,z-score,[5],-0.282 (inactive)
same,z-score,[6],-0.269 (inactive)
same,z-score,[7],-0.436 (inactive)
same,z-score,[4],-0.561 (inactive)
same,cell count,[5],5270
same,cell count,[6],5260
same,cell count,[7],5280
same,cell count,[4],5230
CCCCC[C@@H](O)CC[C@H]1[C@H](O)CC(=O)[C@@H]1CCCCCCC(=O)O,z-score,,0.414 (inactive)
same,cell count,,5360
CCCCCC(=O)CC[C@H]1[C@H](O)CC(=O)[C@@H]1C/C=C\CCCC(=O)O,z-score,,0.0242 (inactive)
same,cell count,,5260
CCCCCC(=O)CC[C@H]1[C@H](O)CC(=O)[C@@H]1CCCCCCC(=O)O,z-score,,3.62 (active)
same,cell count,,3870
CCCCC[C@H](O)/C=C/[C@@H]1[C@@H](C/C=C\CCCC(=O)NCCO)[C@@H](O)C[C@H]1O,z-score,,-0.4 (inactive)
same,cell count,,5500
